The record followed here is PubChem BioAssay.

Where “and” joins values, the source holds several entries; their conditions need not be identical. Equal values may be shown once. Calls of active or inactive are those of the source.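 The calls were made as follows, unless noted: active = z-score of at least 1.8 in each of two replicates, scored against plate mean and spread of sample wells; inactive = the rest.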

The inhibition is the change of the read-out against control, counted positive when it falls. As a reminder, the viability is a per cent measure of how many cells are alive, often set against a control.

The nature of experiment [1]: suppressors of polyQ aggregation in yeast, 75Q-TubU reporter (AID 1593). The note with it: Yeast 75Q polyglutamine aggregation reporter.
Experiment [2] can be described thus: inhibitors of mitochondrial cytochrome c release, biochemical, purified mitochondria (AID 1603).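 Also: mouse liver mitochondria challenged with calcium chloride; signal normalized to the plate average as 100%.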 The note with it: stronger effect = lower value.
Experiment [3] can be described thus: inhibitors of polyQ protein aggregation (AID 1604). Particulars: polyglutamine-induced protein aggregation inhibition assay; stronger effect = higher value; tested at 2.5 µM.
A short description of experiment [4]: stimulators of nuclear beta-catenin in C2C12, primary screen, imaging, WNT3A-conditioned medium, mouse C2C12, NPC library (AID 1117326; in the data active = nuclear beta-catenin stimulation mostly above about 4.2%, no sharp cut-off; inactive = mostly below about 10%). The note with it: stronger effect = higher value.
Experiment [5] can be described thus: stimulators of insulin release from INS-1E, primary screen, cell-based, 5 mM glucose, NPC library (AID 1117329;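 active = compound raises insulin release from rat beta cells at 5 mM glucose, no numeric limit stated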). The note with it: rat INS-1E insulin secretion, at 10 µM, stronger effect = higher value.
The nature of experiment [6]: growth inhibition of GSK3B-pretreated HCT116 cells – cell-based, CellTiter-Glo, 0.2 to 20 µM (AID 1117336;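 active = compounds lowering colon cancer cell viability after pretreatment blocking the GSK3B kinase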). Particulars: HCT116 viability after GSK3B inhibitor, at 20 µM, stronger effect = higher value. In general terms: ATP-based viability assays read luminescence as a measure of living cells.
Experiment [7] can be described thus: inhibition of endothelial tube formation, primary screen, imaging, VEGF stimulated, CD31 staining, tube area, NPC library (AID 1117340;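 active = compound that reduces growth-factor-driven endothelial tube area in a mixed cell culture, no cutoff stated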). Particulars: VEGF-stimulated ADSC/ECFC co-culture, at 10 µM, stronger effect = higher value.
A short description of experiment [8]: glucagon-like peptide 1 release enhancers, primary assay, NCI-H716 cell line, NPC library (AID 1117341;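 active = compound raises GLP1 secretion from the human gut endocrine cells, with no numeric limit stated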). The note with it: NCI-H716 cells, at 10 µM, stronger effect = higher value.
Experiment [9] in a line: HCT116 colon cancer cell growth inhibition, primary screen, CellTiter-Glo luminescence, NPC library (AID 1117342;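 active = compounds that lower survival of HCT116 colon cancer cells in the luminescence readout, no numeric limit stated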). Particulars: at 20 µM (top of the series).
The nature of experiment [10]: CellTiter-Glo luminescent readout of SW480 viability loss, NPC library primary (AID 1117343;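 active = compounds that lower viability of the colon cancer cells in the luminescence readout, with no numeric limit stated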). The note with it: CellTiter-Glo luminescence; at 20 µM (top of the series).
A short description of experiment [11]: decreased DLD-1 cellular survival, CellTiter-Glo luminescent readout, NPC compound collection, primary HTS (AID 1117346;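 active = compounds that lower survival of DLD-1 colon cancer cells in the luminescence readout, no cutoff given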). The note with it: DLD-1 viability, CellTiter-Glo luminescence; at 20 µM (top of the series).
Experiment [12] deals with 6-phosphogluconate dehydrogenase, decarboxylating (Homo sapiens) (UniProt P52209). Put plainly: 6PGD enzyme inhibitors, primary screen, biochemical, human, recombinant enzyme, NADPH absorbance (AID 1159550;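 active = at least 20% inhibition of 6-phosphogluconate dehydrogenase activity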). The note with it: recombinant 6PGD, NADPH absorbance 341 nm; at 10 µM; stronger effect = higher value.
The nature of experiment [13]: differential killing of epithelial or mesenchymal cells, primary screen, imaging, PC-3E GFP, TEM4-18 mCherry, co-culture (AID 1345086;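 active = compounds killing one labelled cell type while sparing the other, by normalised counts and ratio limits, not self-fluorescent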;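 as to all read-outs here: cells exposed to compound for 72 h before imaging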;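 as to red/green cell ratio (normalised): normalised mesenchymal count divided by normalised epithelial count so high means epithelial killing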). The note with it: imaging cell counts, at 1 µM; for red/green cell ratio (normalised): actives lie on both sides.
Experiment [14] concerns Aerobactin synthetase IucA (Klebsiella pneumoniae hvKP1). Put plainly: Biochemical IucA enzyme inhibition primary screen of the Spectrum library (AID 1346200; call rule not given here;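 also: 100% = wells without compound and 0% = wells lacking enzyme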). The note with it: malachite green pyrophosphate, A620, at 8 µM, stronger effect = lower value.
Experiment [15] in a line: survival rescue of mitochondrial mutant cells in low glucose, primary screen, MELAS cybrids, Rieske KO mouse fibroblasts, CellTiter-Glo (AID 1508586;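 active = mean z-score across replicates of 1.96 or higher in either the MELAS or the Rieske mutant cell line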;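 also: z relative to plate mean and SD of compound and empty wells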).
Experiment [16] deals with NAD(+) hydrolase SARM1 (Homo sapiens) (UniProt Q6SZW1). Put plainly: SARM1 TIR NADase inhibitors, cell lysate, NAD-Glo luminescence (AID 1508614;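 active = compound whose remaining NAD level is above about 45 nM, limit read from the data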;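 also: higher remaining NAD means stronger inhibition of SARM1 NADase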). The note with it: SAM-TIR HEK293T lysate NADase, at 1 µM, stronger effect = higher value.
The target in experiment [17] is Mitogen-activated protein kinase 7 (Homo sapiens) (UniProt Q13164). Put plainly: ERK5 transactivation activators in reporter cells, primary screen, cell-based, HTS (AID 1508626;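 active = luciferase signal above three times the same-plate solvent-only control wells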;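 also: luciferase driven by Gal4-ERK5 fusion binding five Gal4 sites before minimal TATA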). The note with it: HeLa Gal4-ERK5 transactivation, 18 h, at 5 µM, stronger effect = higher value.
Experiment [18] in a line: viability rescue of complex I mutant cybrids, primary screen, cell-based, galactose medium, ATP luminescence (AID 1645843).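 Also: positive z means more ATP and so rescue of galactose-driven cybrid death.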 The note with it: complex I mutant cybrid cells, 72 h, stronger effect = higher value.
The nature of experiment [19]: liver-stage malaria parasite growth inhibition, primary screen, cell-based, HepG2, luciferase luminescence, HepG2 viability (AID 624349; in the data active = parasite load remaining mostly below about 12%, no sharp cut-off; inactive = mostly above about 10%;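 also: 100% = mean of DMSO negative control wells on the same plate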). The note with it: P. berghei liver stage in HepG2, luciferase luminescence, concentration not given here; parasite load remaining: stronger effect = lower value; viability: measured here: HepG2 viability without parasites.
The nature of experiment [20]: sensitizers of A549 cells to miR-34 induction, primary screen, imaging, A549 dox-inducible miR-34, nuclei and caspase counts (AID 1347080;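 active = compounds whose cell count with miR-34 switched on is under 0.7 times the count with it off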). Particulars: A549 miR-34 inducible, Hoechst nuclei count, 48 h.
The mark [21] stands for this setting: measured here: epithelial PC-3E GFP cell survival.
[22] abbreviates: measured here: mesenchymal TEM4-18 mCherry cell survival.
Where [23] appears, read: MELAS cybrid survival, CellTiter-Glo 48 h, stronger effect = higher value.
[24] abbreviates: Rieske KO mouse fibroblast survival, CellTiter-Glo 72 h.

Sequence of 6-phosphogluconate dehydrogenase, decarboxylating (Homo sapiens) (P52209 whole entry, looked up): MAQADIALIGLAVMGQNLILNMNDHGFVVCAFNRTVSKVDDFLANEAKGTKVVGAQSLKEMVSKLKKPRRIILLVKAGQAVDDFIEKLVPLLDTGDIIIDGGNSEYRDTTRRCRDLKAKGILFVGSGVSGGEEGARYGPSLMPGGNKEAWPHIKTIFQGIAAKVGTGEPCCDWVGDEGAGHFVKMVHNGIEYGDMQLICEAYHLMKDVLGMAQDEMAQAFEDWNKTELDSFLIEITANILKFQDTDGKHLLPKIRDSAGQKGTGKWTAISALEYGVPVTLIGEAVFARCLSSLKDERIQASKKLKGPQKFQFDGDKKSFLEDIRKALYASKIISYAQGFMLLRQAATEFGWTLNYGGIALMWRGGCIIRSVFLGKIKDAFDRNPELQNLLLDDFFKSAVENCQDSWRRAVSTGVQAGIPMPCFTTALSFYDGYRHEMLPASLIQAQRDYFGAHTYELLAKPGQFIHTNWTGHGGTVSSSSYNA
Sequence of Mitogen-activated protein kinase 7 (Homo sapiens) (Q13164 whole entry, looked up, the tested form may be a part): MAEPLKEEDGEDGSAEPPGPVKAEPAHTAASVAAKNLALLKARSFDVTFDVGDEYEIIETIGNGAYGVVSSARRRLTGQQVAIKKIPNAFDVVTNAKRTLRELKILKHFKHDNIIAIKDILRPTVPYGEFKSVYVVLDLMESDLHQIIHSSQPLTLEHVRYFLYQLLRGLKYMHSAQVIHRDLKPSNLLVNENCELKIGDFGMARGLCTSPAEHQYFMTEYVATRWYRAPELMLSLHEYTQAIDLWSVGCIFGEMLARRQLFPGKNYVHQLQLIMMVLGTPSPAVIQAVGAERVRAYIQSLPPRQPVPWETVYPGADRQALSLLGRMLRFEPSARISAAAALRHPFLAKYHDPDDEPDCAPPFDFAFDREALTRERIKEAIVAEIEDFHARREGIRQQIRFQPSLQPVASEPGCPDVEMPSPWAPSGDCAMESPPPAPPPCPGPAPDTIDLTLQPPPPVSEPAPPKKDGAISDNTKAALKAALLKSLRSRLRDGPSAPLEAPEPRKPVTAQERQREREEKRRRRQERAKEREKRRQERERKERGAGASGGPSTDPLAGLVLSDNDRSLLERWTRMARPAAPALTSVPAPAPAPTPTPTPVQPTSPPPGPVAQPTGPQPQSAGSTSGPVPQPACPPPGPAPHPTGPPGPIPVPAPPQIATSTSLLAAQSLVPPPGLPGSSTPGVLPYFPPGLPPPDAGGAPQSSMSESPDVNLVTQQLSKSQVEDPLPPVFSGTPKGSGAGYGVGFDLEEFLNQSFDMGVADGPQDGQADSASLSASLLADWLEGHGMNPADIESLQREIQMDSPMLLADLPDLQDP
Sequence of NAD(+) hydrolase SARM1 (Homo sapiens) (Q6SZW1 whole entry, looked up, the tested form may be a part): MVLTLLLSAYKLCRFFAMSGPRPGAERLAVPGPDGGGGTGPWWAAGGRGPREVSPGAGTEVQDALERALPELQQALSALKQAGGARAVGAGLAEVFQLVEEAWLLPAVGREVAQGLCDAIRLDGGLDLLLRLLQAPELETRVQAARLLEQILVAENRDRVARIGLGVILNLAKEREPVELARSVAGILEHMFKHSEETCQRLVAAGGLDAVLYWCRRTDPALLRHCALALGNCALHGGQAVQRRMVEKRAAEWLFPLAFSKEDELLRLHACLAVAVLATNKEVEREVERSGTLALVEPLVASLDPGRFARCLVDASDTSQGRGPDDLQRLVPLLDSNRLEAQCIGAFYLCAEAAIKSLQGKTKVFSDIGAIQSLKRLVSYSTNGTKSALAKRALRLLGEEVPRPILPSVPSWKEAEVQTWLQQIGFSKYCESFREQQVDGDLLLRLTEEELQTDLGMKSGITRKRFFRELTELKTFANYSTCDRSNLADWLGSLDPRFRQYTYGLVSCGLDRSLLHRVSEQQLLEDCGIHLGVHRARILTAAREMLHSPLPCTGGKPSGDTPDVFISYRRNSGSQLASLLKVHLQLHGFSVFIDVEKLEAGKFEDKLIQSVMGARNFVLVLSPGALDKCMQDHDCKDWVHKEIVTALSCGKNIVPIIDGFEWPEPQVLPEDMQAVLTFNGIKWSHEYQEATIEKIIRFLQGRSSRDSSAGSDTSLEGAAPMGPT

Take `CCC1(c2ccc(N)cc2)CCC(=O)NC1=O` (configuration not stated): the score in experiment [1] is 1.07. Moreover, the cytochrome c release ratio in [2] came out at 0.66. Also, the inhibition of aggregation in experiment [3] is -9.29%. Besides, the nuclear beta-catenin stimulation was -0.3% (inactive) in experiment [4] (at 10 µM) and -0.3% in [4] (stimulation, at 2 µM). Also, the insulin secretion stimulation in experiment [5] is -2.7% (inactive). In experiment [6], the viability decrease is -4.4% (inactive). In addition, in experiment [7], the tube area decrease was 14.2% (inactive). In addition, the GLP1 secretion stimulation in [8] is 4.2% (inactive). Also, the inhibition of viability in experiment [9] was -0.6% (inactive). Moreover, the viability decrease (inhibition) in [10] is 45.3% (inactive); in experiment [11], 10% (inactive). The inhibition in experiment [12] was 13.3% (inactive). Moreover, the red/green cell ratio (normalised) in [13] was 0.89 (inactive). Besides, the normalised cell number came to 1.36 in experiment [13] (setting [21]) and 1.2 in experiment [13] (setting [22]). The activity remaining in [14] is 112% (inactive). For the same compound, the z-score was -0.397 (inactive) and 0.19 (inactive) and 0.162 (inactive) in [15] (setting [23]); -0.0248 and -0.0255 and -0.773 in [15] (setting [24]); 0.24 (inactive) and 0.82 (inactive) and 0.775 (inactive) in [18]. The remaining NAD in experiment [16] was 10 nM (inactive). In addition, the luciferase signal in experiment [17] is 56 AU (inactive).

For `O=[N+]([O-])/N=C1\NCCN1Cc1ccc(Cl)nc1`, the nuclear beta-catenin stimulation in [4] (at 10 µM) is 0.9% (inactive); in [4] (stimulation, at 2 µM) it was 1.2%. Moreover, in experiment [5], the insulin secretion stimulation was -1.2% (inactive). The viability decrease in experiment [6] was -10.2% (inactive). The tube area decrease in [7] was -4.1% (inactive). The GLP1 secretion stimulation in experiment [8] is -2% (inactive). Further, the inhibition of viability in experiment [9] was 9.4% (inactive). Also, the results for the viability decrease (inhibition) in experiment [10] and in experiment [11] were 27.9% (inactive) and -0.3% (inactive), respectively. In addition, in experiment [12], the inhibition is -7.9% (inactive).

On to `CC(C)(C)NCC(O)c1ccccc1Cl` (configuration not stated), for which the score in experiment [1] is 1.29. In addition, the cytochrome c release ratio in [2] came out at 0.96. Further, the inhibition of aggregation in experiment [3] was found to be 72.5%. The parasite load remaining in [19] was 85.5% (inactive) and 23.5% (inactive). Also, in experiment [19], the viability was 91.9% and 68.5%. In addition, the nuclear beta-catenin stimulation was -0.7% (inactive) in experiment [4] (at 10 µM) and -0.7% in [4] (stimulation, at 2 µM). Besides, the insulin secretion stimulation in [5] is -1.2% (inactive). Further, the viability decrease in [6] is -32.4% (inactive). Also, the tube area decrease in [7] is 5.2% (inactive). Also, the GLP1 secretion stimulation in [8] is 0.9% (inactive). The inhibition of viability in experiment [9] was -0.17% (inactive). Also, the results for the viability decrease (inhibition) in experiment [10] and in [11] were -2.1% (inactive) and -14.4% (inactive), respectively. Further, the inhibition in experiment [12] is 14% (inactive). Besides, the red/green cell ratio (normalised) in experiment [13] is 0.9 (inactive). The normalised cell number in [13] (setting [21]) came to 1.07; in experiment [13] (setting [22]) it was 0.97. The activity remaining in experiment [14] is 102% (inactive). The fold change was 0.985 (inactive) and 0.856 (inactive) in experiment [20] (stronger effect = lower value); 1.26 and 1.33 in [20] (measured here: relative caspase fold change +Dox/-Dox). Further, the cell count in experiment [20] (measured here: total cells with miR-34 induction, stronger effect = lower value) was 10200 and 9170; in experiment [20] (measured here: total cells without miR-34 induction) it was 10400 and 10700. Further, the z-score is -0.495 (inactive) and -0.187 (inactive) in experiment [15] (setting [23]); 0.0224 and -0.446 in experiment [15] (setting [24]); 0.29 (inactive) and 0.245 (inactive) in experiment [18]. In addition, the remaining NAD in experiment [16] is 10 nM (inactive). Besides, the luciferase signal in experiment [17] was 24 AU (inactive).

Consider `CC(C)N(CCC(C(N)=O)(c1ccccc1)c1ccccn1)C(C)C` (configuration not stated), for which, in experiment [1], the score was found to be 1.39. The cytochrome c release ratio in experiment [2] was 1.18. Besides, the inhibition of aggregation in experiment [3] was 70.4%. Also, the nuclear beta-catenin stimulation in experiment [4] (at 10 µM) was 0.5% (inactive); in experiment [4] (stimulation, at 2 µM), 1.2%. Also, the insulin secretion stimulation in experiment [5] was 0.8% (inactive). In addition, the viability decrease in experiment [6] is -17.4% (inactive). In [7], the tube area decrease is 15.3% (inactive). Moreover, the GLP1 secretion stimulation in experiment [8] was -2.8% (inactive). In addition, in [9], the inhibition of viability was -3.87% (inactive). The viability decrease (inhibition) in [10] is 18.8% (inactive); in experiment [11], -13.7% (inactive). Also, in experiment [12], the inhibition was 5.28% (inactive). Moreover, the red/green cell ratio (normalised) in experiment [13] is 1.1 (inactive). Moreover, the normalised cell number in experiment [13] (setting [21]) was determined as 1.22; in experiment [13] (setting [22]), 1.34. The activity remaining in experiment [14] is 102% (inactive). The z-score in experiment [15] (setting [23]) is -0.238 (inactive) and 0.483 (inactive); in [15] (setting [24]) it was -0.211 and 0.374; in experiment [18] it was 0.14 (inactive) and 0.36 (inactive) and 1.19 (inactive). In addition, the remaining NAD in experiment [16] was 10 nM (inactive). Also, the luciferase signal in experiment [17] was 32 AU (inactive).
